From PubChem BioAssay (NCI) come the findings set out here.

Some test systems named below: DU-145 prostate; K-562 leukemia; MALME-3M melanoma; MDA-MB-231 breast; RXF 393 renal; SF-268 CNS; SF-295 CNS; SF-539 CNS; UACC-257 melanoma; M14 melanoma; HCT-15 colon; HT29 colon; SNB-75 CNS; SNB-19 CNS; U251 CNS; SK-MEL-5 melanoma; UACC-62 melanoma; LOX IMVI melanoma; SK-MEL-28 melanoma.
Holding throughout (test): NCI-60 one-dose screen, 48 h (100 = growth as untreated, 0 = no growth, -100 = all killed)
Holding throughout (settings): 10 µM unless noted

Each structure is given as a SMILES string. Compounds without any hit were thinned out: in the full panel of roughly 83,000, 20% have a hit.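 Note: values are percent growth. 100 is the growth of untreated cells, values between 100 and 0 indicate rising inhibition; between -100 and 0 indicates cell death.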 Unmarked numbers belong to inactive results. Active and inactive are the calls of the source. The calls were made as follows: active = growth percent below 10; inactive = the rest.

For `COc1ccc(-n2nc(C)c3c(Nc4ccc(NC(=O)Nc5cc(C(F)(F)F)ccc5F)cc4)ncnc32)cc1`, the growth in the experiment on DU-145 prostate was 63.6%; with K-562 leukemia it was 6.88% (active); with MALME-3M melanoma, 38.9%; with MDA-MB-231 breast, -9.99% (active); with RXF 393 renal, -13.2% (active); with SF-268 CNS it was 42.6%. The growth is -32.1% (active) with SF-295 CNS; 16.8% with SF-539 CNS; 45% in the experiment on UACC-257 melanoma; -29.6% (active) with M14 melanoma; 8.66% (active) with HCT-15 colon; 1.92% (active) in the experiment with HT29 colon. The growth in the experiment with SNB-75 CNS is 25.8%; in the experiment with SNB-19 CNS it was 34.8%; in the experiment with U251 CNS it was 12.9%; in the experiment with SK-MEL-5 melanoma, 46%; in the experiment with UACC-62 melanoma it was 19.6%; in the experiment on LOX IMVI melanoma it was -90.5% (active). Further, in the experiment on SK-MEL-28 melanoma, the growth is 48.6%.
Regarding `Cc1ccc(OC(=O)c2ccc(Cl)cc2)cc1`, the growth in the experiment on DU-145 prostate is 112%; with K-562 leukemia, 96.6%; with MALME-3M melanoma, 101%; in the experiment on MDA-MB-231 breast it was 81.7%; with RXF 393 renal, 109%; with SF-268 CNS, 45.2%. The growth is 93.3% in the experiment with SF-295 CNS; 95% in the experiment with SF-539 CNS; 102% in the experiment on UACC-257 melanoma; 102% in the experiment on M14 melanoma; 102% in the experiment on HCT-15 colon; 89.2% in the experiment on HT29 colon. For the same molecule, the growth is 77.1% with SNB-75 CNS; 103% in the experiment on SNB-19 CNS; 102% with U251 CNS; 103% in the experiment with SK-MEL-5 melanoma; 94.7% in the experiment with UACC-62 melanoma; 99.3% in the experiment on LOX IMVI melanoma. For the same molecule, the growth in the experiment with SK-MEL-28 melanoma is 106%.
Turning to `Nc1ccc(-c2cc3c(Nc4ccc(Oc5cccc(C(F)(F)F)c5)c(Cl)c4)ncnc3s2)cc1`, the growth in the experiment on DU-145 prostate was 72.5%; in the experiment with K-562 leukemia, 24.9%; in the experiment with MALME-3M melanoma, 91.8%; with MDA-MB-231 breast, 95.1%; in the experiment with RXF 393 renal it was 35.7%; in the experiment on SF-268 CNS, 66.1%. For the same molecule, the growth is 77.2% in the experiment with SF-295 CNS; 74.5% in the experiment with SF-539 CNS; 77% in the experiment with UACC-257 melanoma; 86.6% in the experiment on M14 melanoma; 44.6% in the experiment with HCT-15 colon; 64% with HT29 colon. The growth is 78.1% in the experiment with SNB-75 CNS; 89.8% with SNB-19 CNS; 79% with U251 CNS; 70.9% in the experiment with SK-MEL-5 melanoma; 81.9% in the experiment on UACC-62 melanoma; 50.1% with LOX IMVI melanoma. Also, the growth in the experiment with SK-MEL-28 melanoma was 83.1%.
On to `COc1cccc(/C=N/NC(=O)c2ccccc2Nc2ccnc(C(F)(F)F)c2)c1O`, for which the growth was 22.8% in the experiment with DU-145 prostate; 33.7% with K-562 leukemia; 1.24% (active) in the experiment on MALME-3M melanoma; 42.6% with MDA-MB-231 breast; 21% in the experiment with RXF 393 renal; 18.9% with SF-268 CNS. The growth with SF-295 CNS is 18.6%; in the experiment on SF-539 CNS, 0.849% (active); with UACC-257 melanoma it was 8.18% (active); in the experiment with M14 melanoma, -30.1% (active); in the experiment with HCT-15 colon, 28.4%; in the experiment with HT29 colon, 51.3%. In addition, the growth is 19.6% with SNB-75 CNS; 21.1% in the experiment with SNB-19 CNS; 17.1% in the experiment with U251 CNS; -33.1% (active) in the experiment on SK-MEL-5 melanoma; -24.2% (active) in the experiment on UACC-62 melanoma; 4.88% (active) in the experiment on LOX IMVI melanoma. For the same molecule, the growth in the experiment with SK-MEL-28 melanoma is 23%.
With `O=C(COc1cccc(/C=C2\CSc3ccccc3C2=O)c1)Nc1nccs1`, the growth is 106% in the experiment on DU-145 prostate; -58.1% (active) with K-562 leukemia; 16.9% with MALME-3M melanoma; 80.6% with MDA-MB-231 breast; 71% with RXF 393 renal; 43.5% with SF-268 CNS. Further, the growth was 115% with SF-295 CNS; 75.3% in the experiment with SF-539 CNS; 86% in the experiment with UACC-257 melanoma; 39.1% in the experiment on M14 melanoma; 75.5% with HCT-15 colon; 15.9% in the experiment on HT29 colon. The growth is 22.2% with SNB-75 CNS; 79.5% in the experiment with SNB-19 CNS; 41.8% in the experiment with U251 CNS; 64.1% in the experiment with UACC-62 melanoma; -100% (active) with LOX IMVI melanoma; -0.13% (active) in the experiment with SK-MEL-28 melanoma.
Turning to `CCOC(=O)c1csc(NC(=O)COc2cccc(/C=C3\CSc4ccccc4C3=O)c2)n1`, the growth was 87.1% with DU-145 prostate; -64.3% (active) in the experiment with K-562 leukemia; -52.6% (active) with MALME-3M melanoma; 59.2% in the experiment on MDA-MB-231 breast; 64.9% in the experiment on RXF 393 renal; -37.2% (active) in the experiment on SF-268 CNS. Further, the growth in the experiment with SF-295 CNS is 93.7%; with SF-539 CNS, -89.1% (active); in the experiment on UACC-257 melanoma it was 84.5%; in the experiment with M14 melanoma, -58.5% (active); in the experiment with HCT-15 colon it was 89%; with HT29 colon, -34.2% (active). Moreover, the growth in the experiment with SNB-75 CNS is -33.7% (active); with SNB-19 CNS, 81.3%; in the experiment with U251 CNS, -54.2% (active); in the experiment with SK-MEL-5 melanoma, 54.5%; in the experiment with UACC-62 melanoma, 64.4%; in the experiment with LOX IMVI melanoma it was -93.9% (active). The growth in the experiment with SK-MEL-28 melanoma is 89.3%.
Regarding `CCOC(=O)n1cc(-c2nonc2-c2cn(C)c3ncccc23)c2ccccc21`, the growth in the experiment with DU-145 prostate was 97.1%; in the experiment on K-562 leukemia, 40.6%; in the experiment on MALME-3M melanoma, 84.4%; with MDA-MB-231 breast it was 63.8%; in the experiment with RXF 393 renal, 81.7%; in the experiment on SF-268 CNS, 82.2%. For the same molecule, the growth in the experiment with SF-295 CNS is 82.8%; with SF-539 CNS it was 92.3%; with UACC-257 melanoma it was 98%; with M14 melanoma, 90.1%; in the experiment on HCT-15 colon it was 60.2%; in the experiment with HT29 colon, 79.5%. In addition, the growth with SNB-75 CNS was 61.6%; with SNB-19 CNS it was 89.3%; with U251 CNS, 83.2%; with SK-MEL-5 melanoma, 77.3%; in the experiment with UACC-62 melanoma, 64.6%; with LOX IMVI melanoma, 84.3%. Also, the growth in the experiment on SK-MEL-28 melanoma is 104%.
As for `COc1ccc(-n2nc(C)c3c(Nc4ccc(NC(=O)Nc5ccc(Cl)c(C(F)(F)F)c5)cc4)ncnc32)cc1`, the growth is 23.8% in the experiment with DU-145 prostate; 5.84% (active) with K-562 leukemia; -27.5% (active) with MALME-3M melanoma; -25% (active) in the experiment on MDA-MB-231 breast; -35.7% (active) with RXF 393 renal; 17.7% with SF-268 CNS. Besides, the growth is -39.7% (active) in the experiment with SF-295 CNS; -5.4% (active) in the experiment with SF-539 CNS; -16.6% (active) with UACC-257 melanoma; -26.9% (active) with M14 melanoma; -9.82% (active) in the experiment with HCT-15 colon; 1.57% (active) in the experiment with HT29 colon. Further, the growth in the experiment on SNB-75 CNS was -4.71% (active); with SNB-19 CNS, 13.5%; with U251 CNS, -29.2% (active); in the experiment on SK-MEL-5 melanoma, -44.7% (active); with UACC-62 melanoma it was 4.84% (active); with LOX IMVI melanoma, -81.4% (active). Further, in the experiment with SK-MEL-28 melanoma, the growth was 4.78% (active).
